# Reference: PubChem BioAssay
# Activity calls are given as the source filed them. Unless noted, how the calls were made is not given here.
# What was measured:
# [1] = test system: Wnt5a (protein binding on small-molecule microarray); assay: Wnt5a binders on small-molecule microarray, primary screen, biophysical, 635/667 nm fluorescence (AID 1142); settings: 635 nm fluorescence, higher = more signal;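 further: fluorescence read at 667 nm with signal to noise per printed feature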
# [2] = cell viability in Huh7 cells, primary screen, cytotoxicity control for HCV replication inhibitor project, CellTiter-Glo luminescence, basal, 48 h (AID 1143); settings: Huh7 HCV replicon, higher = more signal, called active from +8 up or from −8 down;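 further: Huh7 hepatoma cells carrying a hepatitis C replication reporter with no stimulus; test concentration not given here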
# [3] = P. aeruginosa biofilm formation inhibitors, primary screen, PAO1 strain, BacTiter-Glo luminescence, LB-PBS (AID 1144); settings: 12 h, higher = more signal
# [4] = CREB reporter modulators without forskolin, primary screen, cell-based, PC12, CRE-LacZ reporter, unstimulated (AID 1145); settings: no forskolin, luminescence, 4.5 h, higher = more signal, called active from +8 up or from −8 down
# [5] = CREB reporter modulators under forskolin, primary screen, cell-based, PC12, CRE-LacZ reporter, forskolin-stimulated (AID 1146); settings: luminescence, 4.5 h, higher = more signal, called active from +8 up or from −8 down;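 further: PC12 cells with 6xCRE LacZ reporter stimulated by forskolin 10 µM; beta-galactosidase reporter signal reflecting CREB driven transcription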
# [6] = target: Streptavidin (Streptomyces avidinii) (UniProt P22629); assay: streptavidin binders on small-molecule microarray, primary screen, artefact control for SMM compound annotation, biophysical, 635/667 nm fluorescence (AID 1147); settings: streptavidin binding, higher = more signal;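 further: signal reflects streptavidin binding to arrayed compounds as a control protein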
# Sequence of Streptavidin (Streptomyces avidinii) (P22629 whole entry, looked up): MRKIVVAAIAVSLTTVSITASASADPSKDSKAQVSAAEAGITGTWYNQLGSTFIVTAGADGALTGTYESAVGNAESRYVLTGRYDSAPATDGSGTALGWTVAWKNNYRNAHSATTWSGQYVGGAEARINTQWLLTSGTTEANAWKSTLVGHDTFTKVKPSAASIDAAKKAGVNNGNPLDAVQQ
# [7] = small-molecule binders of probe aInhba, primary screen, biochemical, small-molecule microarray, 635/667 nm fluorescence (AID 1148); settings: higher = more signal;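 further: score merges 667nm spot fluorescence with signal-to-noise for antibody binding to printed compounds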
# Torsin-1A (Homo sapiens) [8] = target: Torsin-1A (Homo sapiens) (UniProt O14656); assay: torsin A binders from cell lysate, primary screen, small-molecule microarray, wild-type, 635/667 nm (AID 1149); settings: COS7 hTOR1A-WT lysate, 635 nm fluorescence, higher = more signal
# Sequence of Torsin-1A (Homo sapiens) (O14656 whole entry, looked up): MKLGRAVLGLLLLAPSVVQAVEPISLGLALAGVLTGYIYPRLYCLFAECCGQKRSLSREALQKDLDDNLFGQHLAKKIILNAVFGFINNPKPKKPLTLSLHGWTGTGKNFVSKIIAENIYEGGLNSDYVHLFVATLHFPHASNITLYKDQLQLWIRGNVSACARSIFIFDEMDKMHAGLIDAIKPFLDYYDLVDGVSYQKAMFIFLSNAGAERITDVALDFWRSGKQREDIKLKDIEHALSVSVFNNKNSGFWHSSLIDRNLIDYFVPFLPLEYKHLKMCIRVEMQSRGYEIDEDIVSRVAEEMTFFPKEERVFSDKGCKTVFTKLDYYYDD
# Torsin-1A (Homo sapiens) [9] = target: Torsin-1A (Homo sapiens) (UniProt O14656); assay: small-molecule binders of mutant TOR1A in lysate, primary screen, cell lysate, small-molecule microarray, COS7 lysate, 635/667 nm fluorescence (AID 1150); settings: COS7 hTOR1A mutant lysate, 635 nm fluorescence, higher = more signal;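 further: score pools 667 nm emission and signal to noise measuring lysate protein binding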
# [10] = test system: Sonic hedgehog protein (Shh); assay: small-molecule binders of Shh protein, primary screen, biochemical, small-molecule microarray, 635/667 nm fluorescence (AID 1151); settings: small-molecule microarray binding, 635 nm fluorescence; higher = more signal;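 further: Shh protein binding to compounds spotted on small-molecule microarray slides; score combines spot fluorescence intensity with signal-to-noise across triplicate slides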
Structure (SMILES),composite z-score [1],z-score [2],z-score [3],z-score [4],z-score [5],composite z-score [6],composite z-score [7],composite z-score (Torsin-1A (Homo sapiens) [8]),composite z-score (Torsin-1A (Homo sapiens) [9]),composite z-score [10]
COC(=O)[C@@]1(Cc2ccc(F)cc2)[C@H]2c3cc(C(=O)N(C)C)n(CCc4ccccn4)c3C[C@H]2CN1C(=O)c1ccccc1,1.9,-1.86 (inactive),-0.604 (inactive),0.39 (inactive),-0.038 (inactive),-0.0936,1.14,1.23,0.948,-0.154
NCCCCCCNC(=O)[C@H]1C[C@H]2C(=O)NCC(=O)N2[C@H]1c1cccc(OCCO)c1,0.363,0.0443 (inactive),0.0567 (inactive),-0.675 (inactive),-0.405 (inactive),0.485,-0.128,1.16,0.872,1.61
C=CC[C@@]1(C(=O)NCC(O)CO)N=C(c2ccc(OCCCO)cc2)O[C@@H]1c1ccccc1N=[N+]=[N-] (stereo not given in full),0.147,-4.04 (inactive),-0.281 (inactive),0.573 (inactive),-0.815 (inactive),1.02,0.246,1.4,1.48,-0.0776
O=C1O[C@H](c2ccccc2)[C@H](c2ccccc2)N2[C@H]1[C@@H](C(=O)NC[C@H](O)c1ccccc1)[C@]1(C(=O)Nc3ccc(C#CCCO)cc31)[C@H]2c1ccc(O)cc1,-0.11,-4.32 (inactive),-1.16 (inactive),-0.329 (inactive),0.0393 (inactive),-1.11,0.295,-0.596,-1.36,-0.606
Cc1ccc(S[C@]2(C(=O)O)CC(=O)N(C3Cc4ccccc4C3)[C@@H]2c2ccc(CO)cc2I)cc1,-0.227,-1.02 (inactive),-0.138 (inactive),-0.062 (inactive),-0.097 (inactive),0.103,-0.0791,-0.594,-0.584,-0.439
COc1cc(C(O)C2C=CC3C(=O)N(c4ccccc4)C(=O)C3N2Nc2ccc(C#N)cc2)cc(OC)c1OC (stereo not given),0.537,0.616 (inactive),-0.201 (inactive),0.426 (inactive),0.238 (inactive),1.66,0.201,0.249,0.204,0.117
CCCCCCc1nc(CCCc2cc3c(c(CCCCCC)n2)[Si](C(C)C)(C(C)C)OC3)cc2c1[Si](C(C)C)(C(C)C)OC2,-0.0564,-5.79 (inactive),-0.194 (inactive),1.78 (inactive),0.444 (inactive),1.91,-0.101,-0.333,0.0509,0.551
COCCOC(=O)N1C(=O)[C@@]2(c3cc(C#CCC(C(=O)OC)C(=O)OC)ccc31)[C@H](C(=O)N1CCN(c3ncccn3)CC1)[C@H]1C(=O)O[C@H](c3ccccc3)[C@H](c3ccccc3)N1[C@@H]2c1ccc(OCCO)cc1,0.148,-3.18 (inactive),-1.66 (inactive),-1.83 (inactive),-1.08 (inactive),0.392,-0.0221,0.2,0.542,1.3
O=C1OCCC/C=C\[C@H]2OC34C=CCN(Cn5nnc6ccccc65)C(=O)[C@H]3N(CCCCCO)C(=O)[C@@H]4C12 (stereo not given in full),-0.883,-0.19 (inactive),-0.477 (inactive),-0.35 (inactive),-0.26 (inactive),-1.21,-0.0762,-2.35,-0.736,0.436
O=c1oc(-c2ccccc2)nc2cc(Br)ccc12,0.147,-0.746 (inactive),0.786 (inactive),0.416 (inactive),0.827 (inactive),0.0708,-0.176,0.641,0.508,0.44
O=C1C2C=CC(C(O)c3ccc(F)cc3)N(Nc3ccccc3)C2C(=O)N1c1ccccc1 (stereo not given),0.137,0.633 (inactive),-0.686 (inactive),-0.522 (inactive),-0.49 (inactive),0.0517,0.212,0.171,-0.27,-0.61
CCOC(=O)C[C@H]1[C@H](OC(=O)c2ccccc2-c2ccccc2)[C@@H](NC(=O)c2ccc3ccccc3c2)c2cc(OCCCO)ccc2N1C(=O)c1ccc2ccccc2n1,0.0952,0.0364 (inactive),-0.756 (inactive),0.311 (inactive),0.429 (inactive),0.162,-0.0087,0.335,0.0486,0.575
COc1ccc(NN2C(C(O)c3ccc(OC)c(OCc4ccccc4)c3)C=CC3C(=O)N(C4CCCCC4)C(=O)C32)cc1 (stereo not given),0.285,-2.17 (inactive),-1.73 (inactive),-0.322 (inactive),0.693 (inactive),1.19,0.0769,-0.196,0.185,-0.504
CC(C)C[C@@H]1NC(=O)[C@H]2C[C@@H](C(=O)NCCCCCNC(=O)CS)[C@@H](c3cccc(OCCO)c3)N2C1=O,1.1,-1.07 (inactive),0.644 (inactive),0.289 (inactive),0.0824 (inactive),0.024,-0.0112,1.07,0.867,2.09
CO[C@H]1O[C@H](CO)[C@@H](OC(=O)Nc2ccc(Oc3ccccc3)cc2)[C@H](OC(=O)Nc2ccccc2)[C@H]1OC(=O)Nc1ccccc1,1.07,-5.1 (inactive),-2.24 (inactive),0.512 (inactive),-1.64 (inactive),0.693,0.167,0.546,0.76,1.86
CN(C)CCCNC(=O)[C@@]1(Cc2ccccc2I)c2ccccc2C(=O)N(Cc2ccccc2C(F)(F)F)[C@H]1c1ccc(CO)cc1,-0.753,-5.77 (inactive),-0.233 (inactive),0.351 (inactive),-0.742 (inactive),0.154,-0.162,-1.08,0.135,-0.678
CN(C)C(=O)[C@@]1(CCC(=O)OC(C)(C)C)N=C(c2ccc(OCCCO)cc2)O[C@H]1c1ccccc1,0.257,-4.42 (inactive),-0.573 (inactive),0.195 (inactive),-1.4 (inactive),0.0732,0.776,0.635,1.74,-0.467
COCC(=C=CC[C@@H](O)c1ccc(CO)o1)CCO,0.0507,-3.6 (inactive),-1.23 (inactive),0.014 (inactive),-0.845 (inactive),-0.618,-0.024,-0.117,-0.114,2.2
COc1ccc(CCNC(=O)[C@@]2(c3ccc([N+](=O)[O-])cc3)CC(=O)N(CC34CC5CC(CC(C5)C3)C4)[C@@H]2c2ccc(CO)cc2)cc1,0.145,-5.75 (inactive),-1.36 (inactive),-0.062 (inactive),0.164 (inactive),0.531,0.327,0.246,0.388,0.948
CCCCCN1CC=CC23O[C@@H]4/C=C\CCCOC(=O)C4[C@H]2C(=O)N(CCCCCCO)[C@@H]3C1=O (stereo not given in full),-0.686,-1.95 (inactive),-2.51 (inactive),-1.44 (inactive),-0.43 (inactive),-1.21,-0.128,0.61,0.474,0.124
COC(=O)C[C@@H]1C[C@H](C)[C@]2(O1)C(=O)N(Cc1ccccc1)c1ccc(NC(C)=O)cc12,0.739,-0.578 (inactive),0.347 (inactive),3.56 (inactive),-0.47 (inactive),-0.101,-0.128,0.0771,0.362,0.034
